The values that follow come from PubChem BioAssay (NCATS).

Records with an inconclusive call do not appear. Calls of active or inactive are those of the source. Calls come from the whole dose curve.
% is set by controls: 0 for no effect and ±100 for the full control effect; potency is the fitted concentration of half-maximal effect.

The assay deals with Nucleoprotein (Lymphocytic choriomeningitis virus (strain Armstrong)) (UniProt P09992). Description: qHTS for Inhibitors of the Functional Ribonucleoprotein Complex (vRNP) of Lymphocytic Choriomeningitis Arenaviruses (LCMV): LCMV Primary Screen - GLuc reporter signal (AID 1347086). Note: nearly all actives have a fitted effect of over 70% in size. To be noted: LCMV minigenome vRNP cell assay, Gaussia luciferase reporter; series mostly up to 57.5 µM; activity change, negative = inhibition: at the top concentration.
Nucleoprotein (Lymphocytic choriomeningitis virus (strain Armstrong)), sequence (P09992 whole entry, looked up): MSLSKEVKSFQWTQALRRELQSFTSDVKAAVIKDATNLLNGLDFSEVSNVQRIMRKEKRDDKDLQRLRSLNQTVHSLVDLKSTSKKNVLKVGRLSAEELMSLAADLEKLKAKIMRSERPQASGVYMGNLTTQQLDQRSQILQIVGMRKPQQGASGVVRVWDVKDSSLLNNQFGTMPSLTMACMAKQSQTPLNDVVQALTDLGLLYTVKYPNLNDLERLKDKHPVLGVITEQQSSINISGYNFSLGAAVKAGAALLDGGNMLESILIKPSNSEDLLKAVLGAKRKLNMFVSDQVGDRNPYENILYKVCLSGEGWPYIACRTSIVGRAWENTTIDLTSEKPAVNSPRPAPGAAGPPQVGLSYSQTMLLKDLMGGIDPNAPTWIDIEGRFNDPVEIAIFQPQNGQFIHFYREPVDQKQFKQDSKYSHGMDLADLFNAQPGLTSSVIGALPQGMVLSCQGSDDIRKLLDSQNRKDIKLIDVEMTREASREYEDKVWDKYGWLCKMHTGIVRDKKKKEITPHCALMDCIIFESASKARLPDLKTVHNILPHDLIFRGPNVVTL
For `C/C=C(/C)C(=O)OC(C)(C)[C@@H]1Cc2c(ccc3ccc(=O)oc23)O1`, the “activity change, negative = inhibition” value was -68.6% (inactive).

Take `C=C1[C@@H](OC(C)=O)CC[C@]2(C)[C@@H]1C[C@@H]1C[C@H](OC(C)=O)C(C)=C([C@@H](OC(C)=O)[C@@H]2OC(C)=O)C1(C)C`: the “activity change, negative = inhibition” value was 3.69% (inactive). The same measure, in the same setting: the value for `COc1cccc2c(=O)c3ccoc3n(C)c12` was 7.56% (inactive); that for `COc1cc2c(c(OC)c1OC)-c1c(cc3c(c1OC)OCO3)CC(C)C(C)(O)C2OC(=O)c1ccccc1` (stereo not given) was 2.63% [at 24.7 µM] (inactive); that for `C/C=C1\CN2[C@H]3C[C@@]45c6ccccc6N(C)[C@H]4[C@@H]2CC1C3[C@H]5O` (stereo not given in full) was 5.97% (inactive).

For `c1ccc(-c2ccncc2)cc1`, the “activity change, negative = inhibition” value is 7.53% (inactive). `C=C(C)C(COc1c2occc2cc2ccc(=O)oc12)OC(C)(C)C(O)COc1c2occc2cc2ccc(=O)oc12` (stereo not given): the “activity change, negative = inhibition” value is 7.58% (inactive). For `Cc1nc(Nc2n[nH]c3c2CN(C(=O)N[C@H](CN(C)C)c2ccccc2)C3(C)C)c2sccc2n1`, the Potency was 8.63 µM (active). Consider `CC(C)(O)CC[C@@H](O)[C@](C)(O)C1CC[C@@]2(O)C3=CC(=O)[C@]4(O)C[C@@H](O)[C@@H](O)C[C@]4(C)C3CC[C@]12C` (stereo not given in full), for which the “activity change, negative = inhibition” value is 0.603% (inactive). Take `COC(=O)C(O)C(O)(CCC(C)C)C(=O)OC1C(OC)=CC23CCCN2CCc2cc4c(cc2C13)OCO4` (stereo not given): the “activity change, negative = inhibition” value is -103% (inactive). Still for that read-out and setting: with `Oc1cc(O)cc(-c2cc3ccc(O)cc3o2)c1` the figure was -12.1% (inactive); with `COc1cc2c(c(OC)c1OC)-c1c(cc3c(c1OC)OCO3)C1OC2[C@@H](C)[C@H]1C` (stereo not given in full), 11% (inactive).

Take `CC1(C)C2CC1[C@@](C)(O)[C@H](O)C2` (stereo not given in full): the “activity change, negative = inhibition” value was 7.47% (inactive).

On to `COc1cc(C)c(C(=O)Oc2cc(C)c(C(=O)O)c(O)c2C)c(O)c1C(=O)O`, for which the “activity change, negative = inhibition” value is 10.2% (inactive). The same measure, in the same setting: the value for `COc1cc(OC)c2c(c1)C(=O)OC2` was 2.6% (inactive). In the case of `CC1=C(C=O)C(C)(C)CCC1`, the “activity change, negative = inhibition” value is -2.29% [at 115 µM] (inactive). Same read-out and setting: the value for `CCCCCCCCO[C@@H]1O[C@H](CO)[C@@H](O)[C@H](O)[C@H]1O` was 12.7% [at 115 µM] (inactive); that for `CC(C)C(=O)COc1c2occc2cc2ccc(=O)oc12` was 12.9% (inactive); that for `Nc1nc2c(ncn2[C@@H]2O[C@H](COP(=O)(O)OP(=O)(O)OP(=O)(O)O)[C@@H](O)C2O)c(=O)[nH]1` (stereo not given in full) was -1.04% (inactive).

On to `CC12CCC(=O)C=C1C(F)CC1C2C(O)CC2(C)C1CCC2(O)C(=O)CO` (stereo not given), for which the “activity change, negative = inhibition” value is 57.4% (inactive).

With `C=C(C)[C@@H]1CCC2=CC(=O)C[C@@H](C)[C@]2(C)C1`, the “activity change, negative = inhibition” value is 1.16% [at 115 µM] (inactive). Still for that read-out and setting: the value for `C[C@H]1CC2C3CCC4=CC(=O)C=C[C@]4(C)[C@@]3(Cl)[C@@H](O)C[C@]2(C)[C@@]1(O)C(=O)CO` (stereo not given in full) was 55.1% (inactive); that for `CC1CCC(=O)O1` (stereo not given) was 12.4% [at 115 µM] (inactive); that for `COc1ccc2c(c1)c(=O)cc(-c1ccccc1)n2C` was 13.3% (inactive). Take `CSc1c(Cl)c(Cl)c(Cl)c(Cl)c1Cl`: the “activity change, negative = inhibition” value was 29.8% [at 115 µM] (inactive). On the same count and under the same terms, with `Cc1cccc2c3c(ccc12)C1=C(C(=O)C3=O)[C@@H](C)CO1` the figure was 19.3% (inactive); with `O=C(CCCCO)CCCCCCCC[C@H]1N[C@H](CO)[C@H](O)[C@@H]1O[C@@H]1O[C@H](CO)[C@@H](O)[C@H](O)[C@H]1O`, -5.97% (inactive).

As to `O=C(O)CCC/C=C\C/C=C\C=C\[C@@H](O)C/C=C\CCCCCO`, the activity change, negative = inhibition is 12.9% [at 0.757 µM] (inactive). The same measure, in the same setting: with `CCCCCC/C=C/C=O` the figure was 7.68% [at 115 µM] (inactive); with `CCCCCCC[C@@H](C/C=C/CCC(=O)N(C)C/C(=C/Cl)C/C(=C\C(=O)N1CC(OC)=CC1=O)OC)OC`, 3.9% (inactive); with `O=c1c(-c2ccc(O)cc2)coc2cc(OC3OC(CO)C(O)C(O)C3O)ccc12` (stereo not given), 22.2% (inactive). Same read-out and setting: with `COC(/C=C(\C)CCC=C(C)C)OC` the figure was 17% [at 115 µM] (inactive); with `Cn1cnc2c(ncn2[C@@H]2O[C@H](CO)[C@@H](O)[C@H]2O)c1=N`, 19% (inactive). For `COc1c(C)c2c(c(O)c1CC=C(C)CCC(=O)OCCN1CCOCC1)C(=O)OC2`, the Potency was 6.11 µM (active). In the case of `Nc1ncnc2c1ncn2[C@H]1O[C@H](CO)[C@@H](O)[C@@H]1O`, the “activity change, negative = inhibition” value is 27.9% [at 24.7 µM] (inactive). Take `C/C=C(/CC[C@@H](C)[C@H]1CC[C@H]2C3=CC[C@H]4[C@H](C)[C@@H](O)CC[C@]4(C)[C@H]3CC[C@]12C)C(C)C`: the “activity change, negative = inhibition” value was 10.9% (inactive).

As for `COc1cc2c(c3oc(-c4ccccc4)cc(=O)c13)C=CC(C)(C)O2`, the “activity change, negative = inhibition” value is -23.5% (inactive). As to `C[C@@H]1C(=O)CC2C(C)(C)CCC[C@]2(C)[C@@]1(O)CCc1ccoc1` (stereo not given in full), the “activity change, negative = inhibition” value is 3.23% (inactive). Still for that read-out and setting: the value for `O=C(/C=C/c1ccccc1)NCCc1cnc[nH]1` was 12.4% (inactive). For the molecule `CC(C)(O)Cn1c(NC(=O)c2ccc(-c3cn[nH]c3)s2)nc2cc(CN3CCOCC3)ccc21`, the Potency is 10.9 µM (active).
